# Bioassay records (PubChem)
# ELG1 repair inh = blocks ELG1-dependent DNA repair in HEK293T cells. HEK293T ELG1-luciferase reporter, luminescence, 16 h; DNA damage induced by 5-fluorouridine. Potency, µM (series often up to 46.1 µM), without a hit: at the highest dose activity change, negative = inhibition, actives largely listed as inhibitors. 330,000 tested, 2.3% active; also: potency is read from the fitted curve at half-maximal effect; % is scaled to controls: 0 for no effect and ±100 for the full control effect; nearly all actives have a fitted effect of over 55% in size
#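 In this reporter screen, reduction of luminescence relative to DMSO vehicle indicated activity. Compounds and 5-fluorouridine were added together to 2,000 cells per well, incubated for 16 hr at 37 °C, then developed with ONE-Glo.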
# p53 reactivator = re-activators of mutant p53; 320,000 tested, 0.063% active; Potency, µM (top dose mostly 92.2 µM), for the others: at the top dose activity change, positive = activation, most hits filed as activators; H1299 p53-A138V BP100-luciferase reporter, luminescence, 24 h; AID 504706; also: potency is read from the fitted curve at half-maximal effect; % of control where 0% means no effect; nearly all actives have a fitted effect of over 45% in size
#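 p53-null H1299 cells stably carrying temperature-sensitive p53-A138V and a BP100-luciferase reporter were pinned with compounds (4-point, 1:5 series) and held 24 hrs at 37 deg C. Luminescence was read 10 min after detection reagent.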
# VP16 counter = counter-screen for ROR gamma inhibitors: Gal4-VP16 reporter. 310,000 tested, 3.5% active. Potency, µM (top dose mostly 53.6 µM), without a hit: at the top dose activity, negative = inhibition, usual class: inhibitors. AID 2546. Drosophila S2 Gal4-VP16 UAS-luciferase, luminescence, 20 h;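 also: Gal4-VP16 expression switched on by copper sulfate through the metallothionein promoter; potency is read from the fitted curve at half-maximal effect; % is scaled to controls: 0 for no effect and ±100 for the full control effect; nearly all actives have a fitted effect of over 50% in size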
# RORgamma inh = inhibitors of mouse ROR gamma transcriptional activity; AID 2551; 310,000 tested, 5.4% active; P51450; Drosophila S2 Gal4-RORgamma UAS-luciferase reporter, 20 h; Potency, µM (titrated, usually from 53.6 µM), for the others: at the highest dose activity change, negative = inhibition, most hits filed as inhibitors; also: potency is read from the fitted curve at half-maximal effect; % is scaled to controls: 0 for no effect and ±100 for the full control effect; nearly all actives have a fitted effect of over 60% in size
# Target sequence (P51450 whole entry, looked up, the tested form may be a part): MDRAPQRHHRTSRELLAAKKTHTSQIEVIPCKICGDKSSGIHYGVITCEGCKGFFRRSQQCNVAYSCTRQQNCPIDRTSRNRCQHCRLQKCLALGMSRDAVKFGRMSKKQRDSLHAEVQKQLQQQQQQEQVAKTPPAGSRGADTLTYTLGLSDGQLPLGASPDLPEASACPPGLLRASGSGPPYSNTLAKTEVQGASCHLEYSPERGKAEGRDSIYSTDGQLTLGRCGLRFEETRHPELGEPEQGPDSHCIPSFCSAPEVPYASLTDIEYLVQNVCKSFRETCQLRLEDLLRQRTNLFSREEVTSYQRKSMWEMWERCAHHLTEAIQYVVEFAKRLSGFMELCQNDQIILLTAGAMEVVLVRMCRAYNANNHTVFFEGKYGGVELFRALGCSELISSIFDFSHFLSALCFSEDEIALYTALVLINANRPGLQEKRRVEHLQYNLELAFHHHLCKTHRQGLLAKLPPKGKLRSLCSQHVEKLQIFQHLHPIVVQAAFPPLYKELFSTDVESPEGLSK
#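 A Gal4/UAS one-hybrid system in insect cells: metallothionein-promoter Gal4–ROR gamma fusion plus Photinus luciferase reporter. Copper sulfate 700 uM final, 20 hr ambient incubation, luminescent detection after 10 min with reagent.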
# Giardia kill = kills Giardia lamblia. Giardia lamblia trophozoite viability. activity change, % at 7.66 µM, hits read low. 340,000 tested, 0.15% active; in the data active = activity change below about -80%; inconclusive = between about -30% and that limit;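 also: parasites exposed to compound for two days anaerobically before the ATP read; % is scaled to controls: 0 for no effect and ±100 for the full control effect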
#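 Giardia trophozoites, 100 cells per well, were exposed to compounds for 48 hrs at 37 deg C under anaerobic conditions; viability was then read as ATP content by bioluminescence after 15-30 min at room temperature.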
# BRCA1 expr act = increases BRCA1 expression; Potency, µM (top dose mostly 46.1 µM), without a hit: at the highest dose activation, usual class: activators; 380,000 tested, 1.1% active; MCF7-BRCA1-FFLuc reporter, luminescence, 48 h; response scale: scaled: vehicle 0%, 10 µM genistein 100%; AID 624202; also: potency is read from the fitted curve at half-maximal effect; nearly all actives have a fitted effect of over 80% in size
#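 48 h compound treatment of MCF7-BRCA1-FFLuc cells (phenol-red free MEM, 37 °C), then 15 min with luciferase substrate and luminescence imaging.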
# Starred values were filed as active, the others as inactive; ? = inconclusive; nt = not tested or not shown; [ ] = another dose, or the depositor's remark. Compounds with a hit are over-represented: about 7.6% of the library has one in this group of screens. Unless noted, calls follow the shape of the dose curve; as a rule, active = well fitted curve in the direction sought with a large enough effect; inconclusive = small, poorly fitted or top-dose-only effect, or another doubt; inactive = no such curve, though single readings can be large; an effect the other way counts as inactive or inconclusive.
SMILES,ELG1 repair inh,p53 reactivator,VP16 counter,RORgamma inh,Giardia kill,BRCA1 expr act
O=C1Nc2ccc(Br)cc2C12NNc1ccccc1O2 (stereo not given),27%,5%,?,11µM*,-17,-71%
Cc1cc(C)nc(-n2nc(C)cc2NC(=O)C(C)C)n1,23%,2%,25%,5µM*,13,-6%
CN(C)c1cccc(NC(=O)c2ccco2)c1,?,5%,-1%,11%,-7,9%
COc1ccc(N2CCN(C(=O)CSc3nnc(Cn4nnc5ccccc54)n3C)CC2)cc1,-14%,-5%,-2%,14%,1,-11%
CCOC(=O)c1c(C)nc2c(c1-c1ccccc1)C(=O)c1ccccc1-2,?,-5%,-1%,10%,-8,5%
CN(C)S(=O)(=O)c1ccc(N2CCCC2)c(C(=O)Nc2nc3ccc(F)cc3s2)c1,?,23%,12%,?,0,-27%
Cc1ccc(NS(=O)(=O)c2cccc(C(=O)Nc3cc(C)on3)c2)cc1,21µM*,-1%,-24%,?,5,-55%
C=CCNC(=O)C1(S(=O)(=O)c2ccccc2)CC=CC1,-4%,10%,1%,8%,6,2%
NNC(=S)Nc1ccccc1Cl,?,19%,11µM*,7.9µM*,-13,82%
CC(C)Cn1c(N)c(C(=O)COC(=O)c2ccc(O)cc2)c(=O)n(C)c1=O,?,-3%,-18%,?,-24,-10%
COc1cccc(Nc2ncc3nc(-c4cc(F)cc(F)c4)c(=O)n(C[C@H]4CCCO4)c3n2)c1,nt,nt,-7%,-24%,nt,nt
CNC(=S)N/N=C/c1ccc(-c2cccc(C(=O)O)c2)o1,?,18%,?,7.1µM*,-15,?
Cc1cc(C(=O)NNC(=O)CN2C(=O)NC(C)(c3ccccc3)C2=O)c(C)o1 (stereo not given),8%,0%,nt,nt,8,-4%
c1ccc(-c2cn(-c3ccccc3)c3[n+]2CCCS3)cc1,21µM*,4%,-12%,18%,10,-47%
CC1=NN(C(=O)c2ccc(Br)cc2)C(O)(C(F)(F)OC(F)(F)F)C1 (stereo not given),-1%,23%,18µM*,11µM*,-24,-34%
Cc1ccc2[nH]c(=O)c(N3CCOCC3)c(-c3ccccc3)c2c1,3%,8%,4%,1%,-4,-27%
O=C(N/N=C/c1ccccc1)c1[nH]c2ccc(Br)cc2c1-c1ccccc1,22%,?,?,?,-10,-93%
Cc1[nH]n(S(=O)(=O)Cc2ccccc2)c(=O)c1N=Nc1ccccc1Cl,?,7%,-7%,-2%,-89*,-15%
COc1cc([N+](=O)[O-])c(OC)cc1SCc1n[nH]c(=S)n1-c1ccc(C)cc1,-18%,-4%,-11%,2.2µM*,-21,-33%
CCN(C[C@H]1N[C@@](C)(C(=O)OC)[C@H]2C(=O)N(Cc3ccccc3)C(=O)[C@@H]12)C(=O)c1ccc(C(C)(C)C)cc1,10µM*,-8%,nt,nt,6,9%
Cc1ccc(-c2noc(CN(C(=O)CCCN3C(=O)c4ccccc4C3=O)C(C)C)n2)cc1,nt,nt,nt,nt,-1,0%
CC(=O)Nc1ccc(C)c(NC(=S)Nc2ccc(F)cc2)c1,-10%,1%,7%,-19%,19,-6%
Cc1ccsc1/C=N/NC(=O)Cc1ccc(Cl)cc1,-1%,3%,-2%,-29%,-5,20%
CC(/C=C/c1cccc([N+](=O)[O-])c1)=N/NC(=O)c1cccnc1,-17%,3%,5µM*,3.2µM*,-5,-40%
CCCOc1ccc(C(=O)NNC(=S)NC(=O)c2ccccc2)cc1,-17%,11%,?,10µM*,-10,-70%
SMILES,ELG1 repair inh,p53 reactivator,VP16 counter,RORgamma inh,Giardia kill,BRCA1 expr act
Cn1c(SCn2nnc3ccccc3c2=O)nc2ccccc2c1=O,-6%,2%,10%,7%,nt,nt
CC1CCN(S(=O)(=O)c2ccc3c(c2)oc(=O)n3CC(=O)NCc2ccc3c(c2)OCO3)CC1,10µM*,-22%,?,-30%,-16,-3%
CN(C)c1ccc(-c2nc3ccc(Cl)cn3c2Nc2ccc3c(c2)OCCO3)cc1,nt,nt,nt,nt,nt,10µM*
Oc1ccc(NCc2ccccc2OCc2ccccc2F)cc1,?,-13%,16µM*,13µM*,-6,-65%
COc1ccc(NC(=O)c2cc(C)nc3ccccc23)c(OC)c1,2%,-3%,0%,-14%,5,-22%
Cc1ccccc1-c1cc2nc(NCCOc3ccccc3Cl)n(C)c(=O)c2s1,nt,nt,nt,nt,nt,-10%
CC1CCN(C(=O)c2ccc(N3C(=O)C4CCC(C)CC4C3=O)cc2)CC1 (stereo not given),12%,8%,-6%,-20%,5,-9%
O=C(NCc1ccco1)c1cc(-c2cccs2)nc2ccccc12,15µM*,-12%,-4%,35%,-1,-26%
Cc1nc2ccccc2c2oc(C(=O)Nc3ccc(C(C)C)cc3)cc12,23µM*,1%,-6%,?,21,-36%
Cc1ccccc1CSCCNC(=O)CCSc1ccccc1,?,2%,-7%,-3%,4,-26%
Cc1ccc(C(=O)OCC(=O)NC(C)C)cc1S(=O)(=O)N1CCOCC1,2%,-6%,-5%,4%,-13,1%
O=C(Nc1ccc(S(=O)(=O)N2CCCCC2)cc1)c1ccc(Cl)nc1,?,0%,nt,nt,-19,0%
CC(=O)c1cccc(NC(=O)c2noc3c2CCc2ccccc2-3)c1,?,6%,2.2µM*,0.71µM*,-11,?
COc1ccc(CNC(=O)CN(C(=O)c2cc3sccc3n2C)C2CCCC2)cc1,?,-3%,-27%,7%,0,-38%
[O-][n+]1c2ccccc2c2n1CCCN=C2c1ccc(Cl)cc1,?,9%,nt,nt,-84*,-12%
CC(C)=C1CCC(C)CC1=NNC(N)=S (stereo not given),nt,nt,nt,nt,5,4%
CCOC(=O)Cn1nnnc1C(C(C)C)N(Cc1cc2c(C)cc(C)cc2[nH]c1=O)C1CCCC1 (stereo not given),18µM*,-4%,-8%,28%,-4,-53%
Cc1nc(NC(=O)COC(=O)[C@@H](NC(=O)c2ccco2)C(C)C)c(Cl)cc1Cl,-18%,3%,nt,nt,-20,-3%
COc1cc(-c2nc3c4ccccc4nc(=S)n3[nH]2)cc(OC)c1OC,1%,21%,1.4µM*,1.4µM*,21,-31%
C[C@@H](NCCc1ccc(O)cc1)[C@@H](O)c1ccc(O)cc1,nt,nt,nt,nt,-7,9%
Cc1ccnc(NC(=O)COc2ccccc2[N+](=O)[O-])c1,?,-2%,?,11µM*,nt,nt
O=C(N/N=C/c1cc([N+](=O)[O-])ccc1O)c1ccc2c(c1)OCCO2,-25%,?,1.4µM*,0.63µM*,-28,-88%
CCN1CCN(CCC(=O)Nc2ccc(C)cc2)CC1,-3%,8%,-5%,-33%,?,-3%
